# Assay results: PubChem BioAssay (NCATS)
# Results filed as inconclusive are left out. Where a call stands in place of a potency, no number is given. Calls of active or inactive are those of the source. The call rests on the fitted dose curve; in most records, active means well fitted activation curve with a large enough effect in the main read-out, with a control signal flat (not every such curve was filed as active); inconclusive means small, poorly fitted or top-dose-only effect, or effect the other way, or a change in a side signal; inactive means flat fitted curve, though single readings scatter.
# Molecular target: 3',5'-cyclic-AMP phosphodiesterase 4B (Homo sapiens) (UniProt Q07343)
# Experiment: qHTS Assay for Inhibitors of PDE-IV (AID 607)
# Settings: HEK293 ACTOne CNG channel cells, membrane potential fluorescence; series mostly up to 22.9 µM
# How it was run: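 Live HEK293 cells with a modified cyclic nucleotide-gated (CNG) channel report intracellular cAMP via membrane-potential dye fluorescence (ex 535/em 590 nm). Endogenous PDE-IV was targeted. Compounds were tested at up to 22.9 uM final; RO 20-1724 100 uM served as control.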
# Chain of 3',5'-cyclic-AMP phosphodiesterase 4B (Homo sapiens) (Q07343 whole entry, looked up): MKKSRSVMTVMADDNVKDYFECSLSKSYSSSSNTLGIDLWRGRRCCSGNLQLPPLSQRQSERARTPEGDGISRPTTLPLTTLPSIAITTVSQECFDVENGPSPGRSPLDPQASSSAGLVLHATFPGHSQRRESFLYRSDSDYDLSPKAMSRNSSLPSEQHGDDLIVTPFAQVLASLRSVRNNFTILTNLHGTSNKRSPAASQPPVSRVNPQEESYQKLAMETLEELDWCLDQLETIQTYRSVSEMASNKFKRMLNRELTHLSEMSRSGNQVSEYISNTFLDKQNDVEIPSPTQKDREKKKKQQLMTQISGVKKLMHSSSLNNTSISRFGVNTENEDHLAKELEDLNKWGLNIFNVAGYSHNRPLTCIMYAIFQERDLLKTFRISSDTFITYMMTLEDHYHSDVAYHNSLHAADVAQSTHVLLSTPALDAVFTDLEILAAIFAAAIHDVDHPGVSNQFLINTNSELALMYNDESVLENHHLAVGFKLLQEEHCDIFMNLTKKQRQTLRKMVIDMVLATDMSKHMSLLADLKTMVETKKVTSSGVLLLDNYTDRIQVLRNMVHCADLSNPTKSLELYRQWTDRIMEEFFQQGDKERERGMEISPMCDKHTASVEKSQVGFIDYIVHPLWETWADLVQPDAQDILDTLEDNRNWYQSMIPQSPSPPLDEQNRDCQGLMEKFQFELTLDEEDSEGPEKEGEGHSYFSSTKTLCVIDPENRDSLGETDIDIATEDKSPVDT
row,Structure (SMILES),Potency
1,C[N+](C)(C)CCN(Cc1cccs1)c1ccccn1,inactive
2,CN1C[C@@H](C(=O)N[C@]2(C)O[C@]3(O)[C@H]4CCCN4C(=O)[C@H](Cc4ccccc4)N3C2=O)C[C@H]2c3cccc4[nH]cc(c34)C[C@@H]21,inactive
3,NC(=O)/C(=C\c1ccncc1)c1cccc2ccccc12,inactive
4,CCOC(=O)C1=C(C)NC(C)=C(C(=O)OC)[C@H]1c1cccc(Cl)c1Cl,inactive
5,C[C@H](CCC(=O)O)[C@H]1CC[C@@H]2[C@H]3CC[C@H]4C[C@@H](O)CC[C@@]4(C)[C@H]3CC[C@]21C,inactive
6,Cc1cc(C(C)(C)CC(C)(C)C)ccc1OCCOCC[N+](C)(C)Cc1ccccc1,inactive
7,CC[C@H](c1ccccc1)c1cc(C(C)(C)C)cc(C(C)(C)C)c1O,inactive
8,O[Si@](CCCN1CCCCC1)(c1ccc(F)cc1)C1CCCCC1,inactive
9,C[N+](C)(C)[C@@H](C1=CCCC1=O)c1ccccc1,inactive
10,CC(=O)O[C@@H]1[C@H]([N+]2(C)CCCCC2)C[C@@H]2[C@@H]3CC[C@@H]4C[C@@H](OC(C)=O)[C@H]([N+]5(C)CCCCC5)C[C@@]4(C)[C@H]3CC[C@]21C,inactive
